Screening results: PubChem BioAssay, several laboratories
Most compounds without a hit are left out; they make up all but 4.9% or so of the library.
CSC inhib = cancer stem cell inhibition | cancer stem cell-like cells viability, luminescence | inhibition, % at 7.5 µM | actives 1.1% (n = 300,000) | AID 2717; in the data active = inhibition above about 75%; tested in HMLE shEcad cells
PP1 counter = counter-screen for PP5 inhibitors: inhibitors of human PP1-alpha; P62136; purified PP1alpha, OMFP fluorescence; inhibition, % at 6.7 µM; actives 0.9% (n = 320,000); AID 2235;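 active = inhibition above the mean inhibition of all tested compounds plus 3 SD, computed separately for each screening campaign, cut at about 15% in these data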
Beta cell apopt = beta cell apoptosis inhibition; INS-1E cytokine-induced death, ATP luminescence, 48 h; percent of positive-control rescue, neutral wells zero; protection from apoptosis, % (concentration not given with the values); actives 0.8% (n = 300,000);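 active = Every replicate reaches about 75%, or at least half do and their mean reaches it too, limit read from the data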;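 also: higher means more ATP so stronger rescue from cytokine killing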
Mdm2 MdmX PPI = disrupts the human Mdm2-MdmX interaction | O15151+Q00987 | inhibition, % at 8 µM | SaOS-2 split-luciferase Mdm2/MdmX complementation, luminescence | actives 3% (n = 330,000);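 active = inhibition of at least 50% at 8 µM in the primary screen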
Target sequence (O15151 whole entry, looked up): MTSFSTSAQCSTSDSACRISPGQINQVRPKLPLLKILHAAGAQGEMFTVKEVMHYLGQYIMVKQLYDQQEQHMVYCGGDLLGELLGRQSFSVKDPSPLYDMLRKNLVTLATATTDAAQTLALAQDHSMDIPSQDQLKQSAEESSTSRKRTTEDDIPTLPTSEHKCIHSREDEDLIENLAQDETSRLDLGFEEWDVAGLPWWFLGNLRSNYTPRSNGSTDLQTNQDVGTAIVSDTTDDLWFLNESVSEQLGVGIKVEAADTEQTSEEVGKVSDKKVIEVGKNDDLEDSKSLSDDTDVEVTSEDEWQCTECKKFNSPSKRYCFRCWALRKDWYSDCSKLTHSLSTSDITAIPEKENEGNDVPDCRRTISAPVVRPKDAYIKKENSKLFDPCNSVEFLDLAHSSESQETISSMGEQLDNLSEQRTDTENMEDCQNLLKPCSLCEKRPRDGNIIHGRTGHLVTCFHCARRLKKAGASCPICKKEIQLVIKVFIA
Target sequence (Q00987 whole entry, looked up): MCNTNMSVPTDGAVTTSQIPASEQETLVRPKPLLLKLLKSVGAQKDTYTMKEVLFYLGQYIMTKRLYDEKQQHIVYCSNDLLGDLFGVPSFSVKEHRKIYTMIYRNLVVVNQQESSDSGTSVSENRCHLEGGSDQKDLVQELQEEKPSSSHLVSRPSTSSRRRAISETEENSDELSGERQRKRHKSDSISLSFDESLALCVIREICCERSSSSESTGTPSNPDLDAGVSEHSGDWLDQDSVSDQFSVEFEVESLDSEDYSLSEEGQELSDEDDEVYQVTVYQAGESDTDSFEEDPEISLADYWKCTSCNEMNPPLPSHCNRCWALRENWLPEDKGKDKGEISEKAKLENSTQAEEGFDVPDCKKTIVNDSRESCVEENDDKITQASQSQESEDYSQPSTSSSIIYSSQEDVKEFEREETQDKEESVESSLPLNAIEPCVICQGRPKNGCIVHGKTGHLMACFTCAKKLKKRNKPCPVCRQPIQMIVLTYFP
PP5 primary = blocks human protein phosphatase 5 activity. P53041. purified PP5c, OMFP substrate fluorescence. actives 0.18% (n = 320,000). inhibition, % at 6.7 µM;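 active = inhibition above the campaign's mean inhibition across all tested compounds plus 3 SD, cut at about 9.5% in these data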
Calb FLC = C. albicans growth modulation with fluconazole; growth inhibition, % (concentration not given with the values); C. albicans CaCi-2 (fluconazole-resistant clinical isolate) + fluconazole, Alamar Blue growth, 48 h; actives 0.57% (n = 300,000);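 active = growth inhibition above about 58% in most replicates, limit read from the data, passing the limit was not always enough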;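 also: all wells also contain fluconazole at 8 µg/ml as a sub-toxic cotreatment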
PP5 conf = PP5 (human) inhibition, confirmation | shares compounds with PP5 primary | Purified PP5, fluorogenic phosphatase substrate, fluorescence | inhibition, % at 6.7 µM | actives 22% (n = 460) | AID 2331; in the data active = inhibition above about 9.5%
PP1 inh counter = counter-screen for PP5 inhibitors: human PP1 phosphatase inhibition. shares compounds with PP5 primary. PP1 enzyme, fluorescent phosphatase substrate. inhibition, % at 6.7 µM. actives 4% (n = 460); in the data active = inhibition above about 16%
Hits are given with their value; n = inactive; u = inconclusive; x = no result shown; ! = not confirmed by another sample.

SMILES	CSC inhib	PP1 counter	Beta cell apopt	Mdm2 MdmX PPI	PP5 primary	Calb FLC	PP5 conf	PP1 inh counter
COc1cccc(-c2cc(C(=O)Nc3ccncc3)c3ccccc3n2)c1	n	n	n	n	n	n	x	x
CCOc1ccc(NC(=O)c2ccccc2OCC(=O)c2ccc(C)cc2)cc1	n	n	x	n	9.8	n	n	n
COc1ccc2c(c1)OC[C@H]1[C@H]2N2C(=O)c3cc(Br)ccc3NC(=O)[C@@]2(C)[C@H]1c1ccccc1	n	n	n	n	n	x	x	x
Cc1cnc(NC(=O)C2=C(O)c3ccccc3S(=O)(=O)N2C)s1	n	n	n	n	15!	n	n	n
COc1ccccc1NC(=O)Nc1nc(CC(=O)Nc2ccc(F)c(F)c2)cs1	n	n	n	n	9.9	n	n	n
Cc1ccc(NC(=O)CN(C)C(=O)c2cccnc2Nc2cccc(C(F)(F)F)c2)cc1	n	n	n	n	10.6	n	n	n
CCCCC(O)(c1ccc(CC)cc1)C(CN1CCOCC1)c1ccccc1 (configuration not stated)	n	x	n	n	x	n	x	x
O=C(CCN1C(=O)/C(=C/C=C/c2ccccc2)SC1=S)Nc1ccccn1	n	n	n	n	n	n	x	x
CNC(=O)COC(=O)/C=C/c1cccc(F)c1	n	n	n	n	n	n	x	x
COC1OC(COC(=O)c2ccccc2)C(OC(=O)c2ccccc2)C1OC(=O)c1ccccc1 (configuration not stated)	n	n	n	n	n	n	x	x
O=C(COCC(=O)Nc1cccc(C(F)(F)F)c1)Nc1cccc(C(F)(F)F)c1	76.6	n	n	n	10.1	n	10.2	n
O=C(Nc1ccc(Br)cc1)c1cccn1-c1ncc(C(F)(F)F)cc1Cl	n	n	n	n	11	n	n	n
O=C(CCN1CCN(CCO)CC1)Nc1ccc(OCc2ccccc2)cc1	n	n	n	n	10	n	n	n
S=C(NC1CCCCC1)N1CCOCCOCCN(C(=S)NC2CCCCC2)CCOCC1	n	n	n	n	9.8	n	n	n
COc1cccc(CNC(=O)C2CCN(S(=O)(=O)c3ccccc3)CC2)c1	n	n	x	n	11.7	n	n	n
COc1cc(S(=O)(=O)NCc2ccncc2)ccc1Br	n	n	n	n	n	n	x	x
O=C(Nc1ccc(O)cc1)/C(=C\C=C\c1ccccc1)NC(=O)c1ccccc1	n	n	n	n	12	n	n	n
CC(C)(CO)NC12CC3CC(CC(C3)C1)C2	n	n	n	n	10.8	u	n	n
Cc1ccc(NC(=S)Nc2nc(CC(=O)Nc3ccccc3)cs2)cc1	n	n	n	n	10	n	n	n
CCN1CCCC1CNC(=O)Cn1nc(C)n2nc(-c3ccccc3)cc2c1=O (configuration not stated)	n	n	n	n	n	n	x	x
CCCCC1=NN(C(=O)c2cocc2C)C(O)(C(F)(F)F)C1 (configuration not stated)	n	n	n	n	13.2	n	n	n
Cc1ccc(C(=O)NNc2cc(N3CCCC3)nc(N3CCCC3)n2)cc1	n	n	n	n	17	n	40	n
CCCCCNC(=O)CC1Nc2c3ccccc3nc(=S)n2C1=O (configuration not stated)	n	n	n	n	9.9	u	n	n
O=C(/C=C/c1ccco1)NC(=S)Nc1ccccc1N1CCOCC1	n	n	n	n	9.7	n	n	n
Cc1cc(C(=O)N2CCc3ccccc32)c2ccccc2n1	n	n	n	n	9.8	n	n	n
SMILES	CSC inhib	PP1 counter	Beta cell apopt	Mdm2 MdmX PPI	PP5 primary	Calb FLC	PP5 conf	PP1 inh counter
CCc1ccc(CN(C)C(=O)CCc2nc3ccccc3n(-c3ccc(OC)cc3)c2=O)cc1	n	n	n	n	10.1	n	n	n
Cc1nc(Nc2ccc(C(=O)O)cc2)nc(Nc2ccc(C(=O)O)cc2)c1[N+](=O)[O-]	n	n	n	n	n	n	x	x
COc1cccc2cc(C(=O)Nc3ccc(S(=O)(=O)NCC4CCCO4)cc3)c(=O)oc12 (configuration not stated)	n	n	n	n	n	n	x	x
CCN(CC)CCN1C(=O)C2C(C(=O)Nc3ccc(C(C)C)cc3)C3C=CC2(O3)C1C(=O)NC1CCCCC1 (configuration not stated)	n	n	n	n	n	n	x	x
COc1ccc(S(=O)(=O)NCC2CCCN(C(=O)CSC)C2)cc1 (configuration not stated)	n	n	x	n	n	n	x	x
CCC(C)N1C(=O)S/C(=C/c2ccc3c(c2)n(C)c(=O)n3C)C1=O (configuration not stated)	n	n	x	n	n	n	x	x
Cc1ccc2c(Cl)c(C(=O)NCc3cccnc3)sc2c1	n	n	n	n	11	n	n	n
O=[N+]([O-])c1cccc(-c2cc3cccc[n+]3cc2-c2cccc([N+](=O)[O-])c2)c1	n	n	n	n	n	n	x	x
O=C1CCCC2=C1C1(O)C(=O)c3ccccc3C1(O)O2 (configuration not stated)	n	n	n	n	17	n	45	n
COc1ccc(Cl)cc1C(=O)NNC1CC(=O)N(Cc2ccc(Cl)cc2)C1=O (configuration not stated)	x	n	n	n	n	n	x	x
O=[N+]([O-])c1ccc(O)c(-c2nn[nH]n2)c1	n	n	n	n	30.3	n	18.1	n
Cc1ccc2c(CN(C)Cc3ccc(OC(F)F)cc3)cc(=O)oc2c1C	n	n	n	n	n	n	x	x
C[C@H](CO)N1C[C@H](C)[C@@H](CN(C)Cc2ccc(Cl)c(Cl)c2)Oc2c(NS(=O)(=O)c3ccc(F)cc3)cccc2C1=O	n	x	n	n	x	x	x	x
COc1ccccc1NC(=O)Cn1nc(-c2ccncc2)nc1SCC(=O)NC1CCCC1	n	n	n	n	10.6	n	n	n
CC(C)(C)NC(=O)CSc1nc2cccnc2n1C1CCCCC1	n	n	n	n	14	n	n	n
O=C(NNC(=O)C1CCC1)c1cccc(Cl)c1	n	n	n	n	n	x	x	x
CCN(CC)CCNC(=O)c1cccc(NC(=O)C(=O)c2cc(Br)ccc2NC(C)=O)c1	n	n	n	n	n	n	x	x
Cc1cccnc1NC(=S)Nc1ncccc1C	n	n	n	n	n	n	x	x
Cc1ccc(C(=O)NC(C)c2ccccc2)o1 (configuration not stated)	n	n	n	n	11	n	n	n
O=C1CN(c2nc(-c3cccnc3)nc3scc(-c4ccccc4)c23)CCN1	n	n	n	n	10.2	n	n	n
Cc1ccc(C2C3C(=O)N(c4ccc(C)cc4)C(=O)C3N3CCCN23)cc1 (configuration not stated)	n	n	n	n	n	n	x	x
CCn1c(COc2ccc3c(c2)CCCC3)nnc1SCC(=O)Nc1ccc(C(=O)OC)cc1	n	n	n	n	n	n	x	x
Cc1ccc(S(=O)(=O)/N=C2/C=C(Sc3ncn[nH]3)C(=O)c3ccccc32)cc1	106.7	n	97.8	x	12.8	x	23.4	24.3
